“And” between values parts separate entries of the source, which are not always exact repeats. Identical values can stand only once. The source holds several records for some structures; these can differ, active in one and inactive in another. The source made the active and inactive calls. Rule for the calls: active = hit-call score of the fitted dose curve at least 0.9, where 1 is the maximum; inactive = score below 0.9.

Chain of Tumor necrosis factor (Homo sapiens) (P01375 whole entry, looked up): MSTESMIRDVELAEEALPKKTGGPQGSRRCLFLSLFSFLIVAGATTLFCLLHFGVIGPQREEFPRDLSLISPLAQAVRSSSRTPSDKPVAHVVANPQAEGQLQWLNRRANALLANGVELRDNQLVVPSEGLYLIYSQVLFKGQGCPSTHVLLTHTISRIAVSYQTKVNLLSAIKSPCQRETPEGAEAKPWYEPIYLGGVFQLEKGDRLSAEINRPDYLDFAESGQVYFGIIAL

Read-out in the assay: Tumor necrosis factor (Homo sapiens) (UniProt P01375)
Nature of the assay: BSK_LPS_TNFa: BioMAP Diversity Plus: LPS Assay for Tumour Necrosis Factor alpha (TNFa) Biomarker Activity (AID 2283085). The conditions noted are these: primary human HUVEC with PBMC; actives raise or lower the signal. The protocol:
BSK_LPS is a cell-based, multiplexed-readout assay that uses umbilical vein endothelium and peripheral blood mononuclear cells, a human vascular primary cell co-culture, with measurements taken at 24 hours after chemical dosing in a 96-well plate.BSK_LPS_TNFa is an assay component measured in the BSK_LPS assay. It measures TNF-a antibody related to regulation of gene expression using ELISA technology.Data from the assay component BSK_LPS_TNFa was analyzed into 1 assay endpoint. This assay endpoint, BSK_LPS_TNFa, was analyzed with bidirectional fitting relative to DMSO as the negative control and baseline of activity. Using a type of binding reporter, gain or loss-of-signal activity can be used to understand changes in the signaling as they relate to the gene TNF. Furthermore, this assay endpoint can be referred to as a primary readout, because this assay has produced multiple assay endpoints where this one serves a signaling function. To generalize the intended target to other relatable targets, this assay endpoint is annotated to the cytokine intended target family, where the subfamily is inflammatory factor.
The levels of cell surface (or secreted, indicated by the prefix "s") biomarker endpoints were measured by ELISA. Overt cytotoxicity to cells in confluent adherent cultures (all systems other than the BT system) was assessed by measuring total protein levels using sulforhodamine B (SRB) staining in parallel cultures at the time of biomarker measurements, indicated as SRB endpoints. For proliferation assays for adherent cell types, individual cell types are cultured at sub-confluence and relative cell numbers quantified by SRB staining at time points optimized for each system (48 h: 3C and CASM3C systems; 72 h: BT and HDF3CGF systems; 96 h: SAg system). SRB was performed by staining cells with 0.1% SRB after fixation with 10% TCA and reading wells at 560 nm.Viability and proliferation of PBMC (T cells) was quantified by Alamar Blue reduction for the SAg and BT systems. For PBMC viability (referred to as PBMC Cytotoxicity within the assay endpoint names), cells were plated (75,000/well in a 96-well plate) and then chemical samples added for 1 h before addition of activators, SEB and TSST-1 (20 ng/mL final concentration each). Cells were incubated for 90 h. Then, Alamar Blue (20 uL/well) (Invitrogen, Cat DAL1100) was added for 6 h, and the plates were read with a fluorescence microplate reader at 546/580 nm (excitation/emission). For PBMC proliferation, cells were plated and activated as above but incubated for only 16 h prior to addition of Alamar Blue. Plates were read after 6 h.
Turning to `C=CC(N)=O`, the result was inactive. On to `ClC1=C(Cl)[C@]2(Cl)[C@@H]3[C@H]4C[C@H]([C@@H]5O[C@H]45)[C@@H]3[C@@]1(Cl)C2(Cl)Cl`, for which the AC50 is 4.16 µM (active). With `CC1=C2C[C@H]3[C@@H](CC=C4C[C@@H](O)CC[C@@]43C)[C@@H]2CC[C@]12O[C@@H]1C[C@H](C)CN[C@H]1[C@H]2C`, the result was inactive. With `C1CC2OC2CC1C1CO1` (stereo not given), the outcome was inactive.

Turning to `CCOP(=S)(OCC)SCSC(C)(C)C`, the AC50 is 35.2 µM (active). As to `CC(c1ccc(O)cc1)(c1ccc(O)cc1)c1ccc(O)cc1`, the concentration at half-maximal activity (AC50) is 32.6 µM (active). For the compound `O=C(O)C(F)(F)C(F)(F)C(F)(F)C(F)(F)C(F)(F)C(F)(F)C(F)(F)C(F)(F)C(F)(F)F`, the result was inactive; the half-maximal activity concentration (AC50) is 54.1 µM (active) and 43.6 µM (active).

Turning to `Nc1ccc(-c2ccc(N)cc2)cc1`, the result was inactive. For the compound `O=S(=O)(O)C(F)(F)C(F)(F)C(F)(F)C(F)(F)C(F)(F)C(F)(F)F`, the outcome was inactive. Take `COS(=O)(=O)OC`: the AC50 is 0.318 µM (active).

For `Cc1cc(O)ccc1Cl`, the result was inactive.

Regarding `CC(C)(c1ccccc1)c1ccc(O)cc1`, the concentration at half-maximal activity (AC50) was 31.5 µM (active). Take `Cc1ccccc1CO[C@@H]1C[C@@]2(C(C)C)CC[C@]1(C)O2`: the result was inactive. Regarding `ClC1=C(Cl)[C@]2(Cl)[C@@H]3[C@@H](Cl)[C@H]4O[C@H]4[C@@H]3C1(Cl)C2(Cl)Cl`, the half-maximal activity concentration (AC50) is 2.42 µM (active).

On to `Clc1ccc(C(c2ccccc2Cl)C(Cl)(Cl)Cl)cc1` (stereo not given), for which the AC50 is 23.8 µM (active). `CCCN(CCC)N=O`: the result was inactive. For `N#Cc1ccc(N(CC(N)=O)CC(F)(F)F)cc1C(F)(F)F`, the result was inactive. As to `O=C(O)C(F)(F)C(F)(F)C(F)(F)C(F)(F)C(F)(F)C(F)(F)C(F)(F)C(F)(F)F`, the result was inactive. Still for that read-out and setting: with `CCC(C)c1cc([N+](=O)[O-])cc([N+](=O)[O-])c1O` (stereo not given) the entry was “inactive”. `Cc1cc2c3c(c1)C(c1ccccc1)=N[C@@H](NC(=O)c1ccncc1)C(=O)N3CC2`: the AC50 was 7.3 µM (active).

For the compound `CCC(C)(c1ccc(O)cc1)c1ccc(O)cc1`, the result was inactive. Same read-out and setting: then `C=CC(=O)NCNC(=O)C=C`, with “inactive”.

For `O=C(O)C(F)(F)C(F)(F)C(F)(F)C(F)(F)C(F)(F)F`, the result was inactive. With `Cc1cc(-c2ccc(N)c(C)c2)ccc1N`, the outcome was inactive. In the case of `Cc1cccc(C)c1N`, the result was inactive.

Take `Cc1ccc(O)c(C)c1`: the result was inactive.

Consider `CC#Cc1cc(C)nc(Nc2ccccc2)n1`, for which the result was inactive.

Turning to `CCNc1nc(NC(C)C)nc(SC)n1`, the AC50 is 5.99 µM (active).

As to `ClC(Cl)=C(c1ccc(Cl)cc1)c1ccc(Cl)cc1`, the concentration at half-maximal activity (AC50) is 31.8 µM (active).

Consider `Oc1ccc(Cl)cc1Cl`, for which the outcome was inactive. For the compound `ClC1=C(Cl)[C@]2(Cl)[C@@H]3[C@@H]4C[C@@H]([C@H]5O[C@@H]45)[C@@H]3[C@@]1(Cl)C2(Cl)Cl`, the AC50 is 3.05 µM (active). `Cc1ccccc1O`: the outcome was inactive.

Consider `CC(C)C(=O)OCC(C)(C)C(OC(=O)C(C)C)C(C)C` (stereo not given), for which the result was inactive. In the case of `CO/C=C(/C(=O)OC)c1ccccc1COc1cccc(C(F)(F)F)n1`, the AC50 is 0.783 µM (active).

On to `NS(=O)(=O)C(F)(F)C(F)(F)C(F)(F)C(F)(F)C(F)(F)C(F)(F)C(F)(F)C(F)(F)F`, for which the AC50 was 28.6 µM (active) and 49.6 µM (active) and 49.3 µM (active). Regarding `CN(C)CCO`, the result was inactive. Still for that read-out and setting: then `CCCCCCCCOC(=O)c1ccccc1C(=O)OCCCCCCCC`, with “inactive”; and `Clc1ccc(C(Cl)(Cl)Cl)cc1`, with “inactive”.

As to `Oc1ccc(C(c2ccc(O)cc2)(C(F)(F)F)C(F)(F)F)cc1`, the AC50 is 21.5 µM (active).

By AC50 is commonly meant the concentration giving half of the maximal activity seen.

For the origin of these results see PubChem BioAssay (EPA / NIEHS).
